Experimental findings from PubChem BioAssay (Tox21) are described below.

“And” between values parts separate entries of the source, which are not always exact repeats. Equal entries are not always repeated. Results filed as inconclusive are left out. A structure can be active in one record and inactive in another. The source made the active and inactive calls. Unless noted, calls come from the whole dose curve; as a rule, active = well fitted curve in the direction sought with a large enough effect in the repeat runs; inconclusive = weak or mixed curves; inactive = no such curve, though single readings can be large; an effect the other way counts as inactive or inconclusive.

Test [1] in a line: A CellTox Green Cytotoxicity Assay to monitor cytotoxicity in HEK293 cells - 32 hour (AID 1224881). Note: nearly all actives have a fitted effect of over 40% in size. Note: potency is the fitted concentration of half-maximal effect. A digest of the protocol: (§1)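 Real-time, in one plate: 600 HEK293 cells/well with dead-cell DNA dye, pinned compound after 5 h, 37 C incubation over 40 h; viable cells give no appreciable fluorescence.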
The nature of test [2]: A CellTox Green Cytotoxicity Assay to monitor cytotoxicity in HepG2 cells - 0 hour (AID 1224882). Note: nearly all actives have a fitted effect of over 35% in size. Note: potency is the fitted concentration of half-maximal effect. A digest of the protocol: (§2)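 Cytotoxicity was tracked as dead-cell DNA fluorescence in HepG2 cells treated with test compounds at 37 C; each time-point value comes from one kinetic series spanning 0, 8, 16, 24, 32 and 40 h.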
Test [3] is described as follows: A CellTox Green Cytotoxicity Assay to monitor cytotoxicity in HepG2 cells - 32 hour (AID 1224883). Note: nearly all actives have a fitted effect of over 50% in size. Note: potency is the fitted concentration of half-maximal effect. In a few lines:
as §2

Test [4] is described as follows: A CellTox Green Cytotoxicity Assay to monitor cytotoxicity in HEK293 cells - 8 hour (AID 1224884). Note: nearly all actives have a fitted effect of over 35% in size. Note: potency is the fitted concentration of half-maximal effect. A digest of the protocol:
as §1

Test [5] is described as follows: qHTS RealTime-Glo MT Cell Viability Assay in HepG2 cells - 16 hour (AID 1224885). Note: nearly all actives have a fitted effect of over 50% in size. Note: potency is the fitted concentration of half-maximal effect. A digest of the protocol: (§3)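 Luminescence read-out: viable HepG2 cells reduce a prosubstrate to a NanoLuc substrate, giving a signal proportional to live cell number. Reads taken at 0, 8, 16, 24, 32 and 40 h of compound exposure at 37 C.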
In general terms: Quantitative high-throughput screening tests each substance at several concentrations.

A short description of test [6]: qHTS RealTime-Glo MT Cell Viability Assay in HEK293 cells - 24 hour (AID 1224886). For activity change, negative = cytotoxicity: top concentration of the series differs between compounds. Note: nearly all actives have a fitted effect of over 50% in size. Note: potency is the fitted concentration of half-maximal effect. In a few lines: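 Nonlytic real-time viability readout: viable cells convert prosubstrate to NanoLuc substrate, giving luminescence proportional to live cell number. HEK293, 600 cells/well, compound added after 5 h, continuous culture at 37 C.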
Test [7] is described as follows: A CellTox Green Cytotoxicity Assay to monitor cytotoxicity in HEK293 cells - 16 hour (AID 1224888). Note: nearly all actives have a fitted effect of over 35% in size. Note: potency is the fitted concentration of half-maximal effect. A digest of the protocol:
as §1

A short description of test [8]: qHTS RealTime-Glo MT Cell Viability Assay in HepG2 cells - 0 hour (AID 1224889). Note: nearly all actives have a fitted effect of over 50% in size. Note: potency is the fitted concentration of half-maximal effect. In a few lines: as §3
Test [9] in a line: A CellTox Green Cytotoxicity Assay to monitor cytotoxicity in HepG2 cells - 8 hour (AID 1224890). Note: nearly all actives have a fitted effect of over 45% in size. Note: potency is the fitted concentration of half-maximal effect. In a few lines: as §2
A short description of test [10]: qHTS assay to identify small molecule antagonists of the estrogen receptor alpha (ER-alpha) signaling pathway using the BG1 cell line in the presence of 0.1 nM 17-beta-estradiol - cell viability counter screen (AID 1259241). Note: nearly all actives have a fitted effect of over 40% in size. Note: potency is the fitted concentration of half-maximal effect. A digest of the protocol:
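Estradiol-stimulated (0.1 nM) VM7Luc4E2 cells exposed to compounds 22 hr; viability measured by fluorescence of cleaved CellTiter-Fluor substrate after 30 min.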

Test [11] is described as follows: qHTS assay to identify small molecule antagonists of the androgen receptor (AR) signaling pathway using the MDA cell line in the presence of 0.5 nM R1881 - cell viability counter screen (AID 1259242). Note: nearly all actives have a fitted effect of over 45% in size. Note: potency is the fitted concentration of half-maximal effect. A digest of the protocol:
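Cells seeded at 3,000/well and allowed 5 hr at 37C, 0% CO2 before compound transfer and R1881 (0.5 nM final) addition; 16 hr later, live-cell protease fluorescence indicated cytotoxicity.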

The nature of test [12]: qHTS assay to identify small molecule phospholipidosis (PLD) inducers (AID 1259344; active = well fitted curve in the direction sought with a large enough effect; an effect the other way counts as inactive or inconclusive). A digest of the protocol: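 After 4 h attachment on collagen I, HepG2 cells were dosed with compound alongside LipidTOX Red, kept 24 h at 37 C, fixed, and imaged for lamellar phospholipid pits.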
Test [13] is described as follows: qHTS assay to identify small molecule HDAC inhibitors (AID 1259364). Note: potency is the fitted concentration of half-maximal effect.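 Note: wild-type HCT-116 cells with endogenous class I/II HDAC activity; nearly all actives have a fitted effect of over 45% in size.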 In a few lines:
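HCT-116 wt cells, 1,500/well, overnight attach. Compounds (DMSO) 2 h, 37 °C. HDAC-Glo I/II, 30 min RT. Luminescence.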

The nature of test [14]: qHTS assay to identify small molecule HDAC inhibitors - cell viability counter screen (AID 1259365). For activity change, negative = cytotoxicity: series mostly up to about 92 µM. Note: nearly all actives have a fitted effect of over 50% in size. Note: potency is the fitted concentration of half-maximal effect. A digest of the protocol:
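After overnight seeding at 1,500 cells per well, wild-type HCT-116 cultures took up compounds in DMSO for 2hr at 37 C. Viable cell content came from luminescence with CellTiter-Glo.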

Test [15] can be described thus: qHTS assay to identify small molecule agonists of the sonic hedgehog signaling (Shh) pathway - cell viability counter screen (AID 1259366). Note: nearly all actives have a fitted effect of over 50% in size. Note: potency is the fitted concentration of half-maximal effect. A digest of the protocol: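 Same-well cytotoxicity read. Gli1-Luc reporter 3T3 cells; compounds 24hr, 37C/5% CO2; CellTiter-Fluor fluorescence.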
Test [16] in a line: qHTS assay to identify small molecule antagonists of the sonic hedgehog signaling (Shh) pathway - cell viability counter screen (AID 1259367). Note: nearly all actives have a fitted effect of over 55% in size. Note: potency is the fitted concentration of half-maximal effect. In a few lines:
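Conditioned medium drove Shh signaling in 3T3 Gli1-Luc cells exposed to compounds at 37C and 5% CO2. Viability was determined from CellTiter-Fluor fluorescence, with reagent incubated 1 hr after 23 hr of treatment.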

Test [17] can be described thus: qHTS assay to identify small molecule agonists of the sonic hedgehog signaling (Shh) pathway (AID 1259368; calls by dose curve;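 note: NIH/3T3-derived 3T3Gli1-Luc cells carrying a stable Gli1-driven firefly luciferase reporter; series mostly up to about 92 µM; nearly all actives have a fitted effect of over 15% in size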). A digest of the protocol: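 Following a 24 hr incubation with DMSO-dissolved compounds at 37 C, 5% CO2, Gli1-Luc NIH/3T3-derived cells received luciferase reagent for 30 min at room temperature prior to luminescence measurement.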
The target in test [18] is Estrogen receptor (Homo sapiens) (UniProt P03372). The test can be described thus: qHTS assay to identify small molecule antagonists of the estrogen receptor alpha (ER-alpha) signaling pathway using the BG1 cell line in the presence of 0.1 nM 17-beta-estradiol (AID 1259244). Note: nearly all actives have a fitted effect of over 50% in size. Note: potency is the fitted concentration of half-maximal effect. In a few lines: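 Luciferase signal from VM7Luc4E2 ERE-reporter cells, co-dosed with test compound and 0.1 nM final 17beta-estradiol for 22 h, read with ONE-Glo.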
Sequence of Estrogen receptor (Homo sapiens) (P03372 whole entry, looked up): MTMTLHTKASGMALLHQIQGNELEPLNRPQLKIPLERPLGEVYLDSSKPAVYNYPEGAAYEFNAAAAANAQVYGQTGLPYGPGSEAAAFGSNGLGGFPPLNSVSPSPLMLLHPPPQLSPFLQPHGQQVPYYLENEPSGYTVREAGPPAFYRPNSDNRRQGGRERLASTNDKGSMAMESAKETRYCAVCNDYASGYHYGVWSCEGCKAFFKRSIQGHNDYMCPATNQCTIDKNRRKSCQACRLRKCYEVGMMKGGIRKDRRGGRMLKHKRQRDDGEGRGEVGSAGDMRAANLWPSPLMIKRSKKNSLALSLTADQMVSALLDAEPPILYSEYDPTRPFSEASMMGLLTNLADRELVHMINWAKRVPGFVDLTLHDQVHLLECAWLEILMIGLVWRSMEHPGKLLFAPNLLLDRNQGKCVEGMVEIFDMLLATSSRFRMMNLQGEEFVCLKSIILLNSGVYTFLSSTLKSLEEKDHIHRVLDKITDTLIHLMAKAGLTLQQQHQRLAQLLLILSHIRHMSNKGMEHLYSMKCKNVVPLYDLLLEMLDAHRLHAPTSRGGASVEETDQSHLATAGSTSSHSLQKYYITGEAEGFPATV

The target in test [19] is Androgen receptor (Homo sapiens) (UniProt P10275). The test can be described thus: qHTS assay to identify small molecule antagonists of the androgen receptor (AR) signaling pathway using the MDA cell line in the presence of 0.5 nM R1881 (AID 1259243). Note: nearly all actives have a fitted effect of over 50% in size. A digest of the protocol: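 Luminescence from an AR/GR-responsive MMTV-luciferase construct in MDA-kb2 breast carcinoma cells, read 30 min after ONE-Glo, following 16 hr co-treatment with compounds and 0.5 nM R1881.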
Sequence of Androgen receptor (Homo sapiens) (P10275 whole entry, looked up): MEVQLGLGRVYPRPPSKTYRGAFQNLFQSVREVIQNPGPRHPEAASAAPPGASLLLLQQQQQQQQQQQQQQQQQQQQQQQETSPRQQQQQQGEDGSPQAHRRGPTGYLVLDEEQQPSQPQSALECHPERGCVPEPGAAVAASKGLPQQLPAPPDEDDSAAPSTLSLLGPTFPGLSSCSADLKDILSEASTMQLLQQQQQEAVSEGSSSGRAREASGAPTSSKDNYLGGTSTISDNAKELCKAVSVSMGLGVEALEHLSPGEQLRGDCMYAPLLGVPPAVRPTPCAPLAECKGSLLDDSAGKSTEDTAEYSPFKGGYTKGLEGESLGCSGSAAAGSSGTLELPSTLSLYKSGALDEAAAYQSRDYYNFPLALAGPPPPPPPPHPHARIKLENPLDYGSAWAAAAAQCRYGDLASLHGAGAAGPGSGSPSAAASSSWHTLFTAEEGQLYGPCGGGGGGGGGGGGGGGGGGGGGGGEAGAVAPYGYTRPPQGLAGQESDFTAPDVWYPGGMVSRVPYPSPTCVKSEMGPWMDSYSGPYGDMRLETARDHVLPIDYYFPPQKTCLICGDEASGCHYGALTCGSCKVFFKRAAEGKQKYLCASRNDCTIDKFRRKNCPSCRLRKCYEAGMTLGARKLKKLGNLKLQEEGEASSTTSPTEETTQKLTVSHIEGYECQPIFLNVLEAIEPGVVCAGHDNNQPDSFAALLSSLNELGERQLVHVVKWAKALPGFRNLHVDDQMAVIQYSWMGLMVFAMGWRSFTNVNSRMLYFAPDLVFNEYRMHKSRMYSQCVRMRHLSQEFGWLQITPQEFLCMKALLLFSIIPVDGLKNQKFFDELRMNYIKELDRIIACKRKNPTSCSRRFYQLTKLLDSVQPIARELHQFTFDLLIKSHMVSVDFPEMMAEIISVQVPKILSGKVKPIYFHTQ

Test [20] is described as follows: qHTS RealTime-Glo MT Cell Viability Assay in HEK293 cells - 8 hour (AID 1224887). In a few lines: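 Kinetic, non-lysing viability readout. Seed HEK293 (600/well) with reagent, incubate 5 h at 37 C/5% CO2, pin 23 nL compound in DMSO, incubate at 37 C, read luminescence at 0, 8, 16, 24, 32, 40 h.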
% is set by controls: 0 for no effect and ±100 for the full control effect.

For `C/C=C/C=C/C(=O)O`, the Potency entry in test [1], in test [2], in [3], in test [4], in test [5] and in test [6] was “inactive” in each case. Also, the Potency entry in [7], in test [8], in [9], in [10], in test [11] and in test [12] was “inactive” each time. Moreover, the Potency entry in [13], in [14], in test [15] and in test [16] was “inactive” in each case. In test [17], the molecule was classed as inactive.

For `O=C(Nc1ncc([N+](=O)[O-])s1)c1cccs1`, the Potency entry in [1], in test [2], in test [3], in [4], in [5] and in test [6] was “inactive” in each case. Moreover, the Potency result in [7], in [8], in test [9], in [18], in test [12] and in test [15] was “inactive” in each case. For the same molecule, in [13], the Potency is 0.422 µM (active).

Turning to `Nc1ccc2c(c1)CN1C(=O)c3ccccc3C1=N2`, the Potency in test [1] was 10.4 µM (active); in test [2], 10.4 µM (active); in [3], 10.4 µM (active); in test [4], 10.4 µM (active); in [6], 9.28 µM (active); in [7] it was 10.4 µM (active). For the same molecule, the Potency in test [9] was 10.4 µM (active); in test [18] it was 3.26 µM (active); in [13], 0.326 µM (active); in test [14], 11.6 µM (active). In addition, the activity change, negative = cytotoxic in [5] was -5.66% [at 15.8 µM] (inactive). In addition, in test [8], the activity change, negative = cytotoxicity is 4.86% [at 15.8 µM] (inactive). In addition, the activity, negative = inhibition in test [19] is 57.2% [at 19 µM] (inactive).

Take `CC(=O)CC(c1ccccc1)c1c(O)c2ccccc2oc1=O` (stereo not given): the Potency result in [1], in test [2], in test [3], in test [4], in test [5] and in test [6] was “inactive” each time. Besides, the Potency result in test [20], in [7], in test [9], in test [10], in test [11] and in test [12] was “inactive” each time. The Potency entry in [13], in test [14] and in test [15] was “inactive” each time. Besides, the Potency in test [16] was 68.9 µM (active) and inactive. In addition, the result in test [17] was inactive.

In the case of `CC(=O)Nc1c(I)c(NC(C)=O)c(I)c(C(=O)O)c1I`, the Potency result in test [1], in test [2], in test [3], in test [4], in test [5] and in test [6] was “inactive” throughout. Also, the Potency result in test [20], in [7], in [9], in test [10], in test [11] and in test [12] was “inactive” in each case. Also, the Potency entry in test [13], in test [14], in test [15] and in [16] was “inactive” each time. Further, in [17], the molecule was classed as inactive.

Turning to `O=C(O)CC(O)C(=O)O` (stereo not given), the Potency result in [1], in test [2], in test [3], in [4], in [5] and in test [6] was “inactive” throughout. Besides, the Potency result in test [20], in test [7], in [9], in test [10], in test [11] and in test [12] was “inactive” throughout. In addition, the Potency result in test [13], in test [14], in [15] and in [16] was “inactive” throughout. Also, the outcome in test [17] was inactive.

On to `O=S1(=O)OC(c2ccc(O)cc2)(c2ccc(O)cc2)c2ccccc21`, for which the Potency entry in test [1], in [2], in test [3], in test [4], in test [6] and in test [7] was “inactive” throughout. In addition, the Potency result in test [9], in test [12], in [13] and in test [14] was “inactive” in each case. Besides, the Potency in test [5] is 49 µM (active) and inactive; in [8] it was 49 µM (active); in test [10], 30.6 µM (active) and 21.7 µM (active) and 8.41 µM (active); in [11], 27.3 µM (active) and 19.3 µM (active) and 10.6 µM (active); in [18], 61.1 µM (active) and inactive; in test [15], 27.3 µM (active) and 11.9 µM (active). Further, the Potency in test [16] is 21.7 µM (active) and 24.3 µM (active) and 11.9 µM (active). Also, the molecule was classed as inactive in test [17].

On to `CC(O)(P(=O)(O)O)P(=O)(O)O`, for which the Potency result in test [1], in [2], in [3], in test [4], in test [5] and in test [7] was “inactive” throughout. Further, the Potency result in [8], in test [9], in test [10], in [11], in test [12] and in test [13] was “inactive” each time. The Potency result in [14], in [15] and in [16] was “inactive” each time. Further, in [6], the Potency result is “inactive and 436 nM (active)”. The outcome in [17] was inactive.

Turning to `NS(=O)(=O)O`, the Potency result in [1], in test [2], in test [3], in [4], in test [5] and in test [6] was “inactive” each time. For the same molecule, the Potency entry in [7], in test [8], in test [9], in test [10], in test [11] and in test [13] was “inactive” throughout. In addition, the Potency result in [14], in test [15] and in test [16] was “inactive” each time. In addition, in test [17], the molecule was called inactive.
